# Only some compounds are listed: those with a hit (about 2.4% of all), similar ones and a draw of the others.
# CHT inh: inhibitors of human choline transporter CHT; hit rate 0.86% among 310,000; CHT-expressing cells, membrane potential dye, choline response; hits give low values; B-score at 10 µM; Q9GZV3;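 active = B-score over 3 SD under the library average, and starting fluorescence ratio not unusually high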;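 note: choline stimulus applied at its EC90 after an EC20 pre-addition; B-score computed on integrated fluorescence ratio after choline addition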
# ANO1 block: inhibitors of mouse TMEM16A calcium-activated chloride channel | Q8BHY3 | HEK293 TMEM16A/YFP iodide influx fluorescence, ionomycin | normalized B-score (activity score, 25-100; higher = stronger inhibition) at 10 µM | hit rate 1.2% among 310,000 | AID 588511;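 active = ratio plate-corrected score three or more library SD toward inhibition, starting fluorescence score within five deviations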;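 note: score derived from kinetic fluorescence span divided by baseline fluorescence per well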
# Target sequence (Q8BHY3 whole entry, looked up): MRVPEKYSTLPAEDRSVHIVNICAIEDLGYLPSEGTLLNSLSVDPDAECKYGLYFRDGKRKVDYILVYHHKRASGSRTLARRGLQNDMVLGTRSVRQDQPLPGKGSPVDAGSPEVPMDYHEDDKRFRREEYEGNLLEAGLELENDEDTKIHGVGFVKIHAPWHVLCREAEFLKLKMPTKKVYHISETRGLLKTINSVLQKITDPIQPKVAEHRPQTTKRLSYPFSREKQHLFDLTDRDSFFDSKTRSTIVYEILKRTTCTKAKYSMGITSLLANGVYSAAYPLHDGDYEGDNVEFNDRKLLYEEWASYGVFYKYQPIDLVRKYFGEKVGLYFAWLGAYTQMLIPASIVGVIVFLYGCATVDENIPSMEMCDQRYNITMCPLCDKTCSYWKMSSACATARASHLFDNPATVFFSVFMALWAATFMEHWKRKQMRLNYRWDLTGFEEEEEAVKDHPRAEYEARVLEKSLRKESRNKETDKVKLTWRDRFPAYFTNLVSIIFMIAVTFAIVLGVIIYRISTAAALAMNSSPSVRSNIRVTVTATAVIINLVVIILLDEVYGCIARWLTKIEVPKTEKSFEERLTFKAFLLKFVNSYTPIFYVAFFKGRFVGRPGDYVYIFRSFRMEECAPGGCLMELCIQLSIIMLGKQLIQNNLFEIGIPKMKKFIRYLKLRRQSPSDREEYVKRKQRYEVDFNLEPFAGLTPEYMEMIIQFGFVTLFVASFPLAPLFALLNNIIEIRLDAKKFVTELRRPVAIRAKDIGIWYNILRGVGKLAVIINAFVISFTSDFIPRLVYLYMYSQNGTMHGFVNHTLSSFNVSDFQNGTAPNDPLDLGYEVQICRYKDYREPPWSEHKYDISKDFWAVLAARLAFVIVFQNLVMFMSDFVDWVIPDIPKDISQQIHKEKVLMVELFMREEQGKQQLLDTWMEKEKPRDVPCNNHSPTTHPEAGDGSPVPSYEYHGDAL
# CHT PAM: allosteric activators of human choline transporter CHT; Q9GZV3; CHT-expressing cells, membrane potential dye, choline EC20; hits give high values; LV-AA mutant CHT in HEK293 cells; B-score at 10 µM; hit rate 0.49% among 310,000; AID 488977;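 active = initial fluorescence not abnormally high and integrated response B-score, plate-corrected, over 3 SD above library mean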
# TMEM16A act: activates or potentiates the mouse TMEM16A chloride channel | hit rate 0.3% among 340,000 | HEK293 TMEM16A/YFP-H148Q/I152L, iodide quench fluorescence; hits give low values | AID 623877 | B-score at 10 µM | Q8BHY3;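 active = fluorescence-ratio B-score plate-corrected deviation score at least 3 library SD below zero, with starting fluorescence score within 5 deviations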;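 note: channel opened by trigger with iodide after compound preincubation; score built on the fluorescence ratio of max minus min over baseline; more negative score means more quench and so TMEM16A activation or potentiation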
# CHT block conf: confirmation of human choline transporter CHT inhibitors; shares compounds with CHT inh; CHT-expressing cells, choline membrane potential dye; LV-to-AA substituted CHT, HEK293 cells; CHT activity remaining % of control (hits give low values), % at 10 µM; hit rate 70% among 2,400; AID 493221;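 active = choline transporter activity left, mean of duplicates at 10 µM, below buffer-only control mean minus 3 SD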;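 note: depolarization triggered by choline at its EC90 following an EC20 pre-addition; 0% = hemicholinium-3 full block and 100% = buffer-only control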
# HEK293 CHT ctr: CHT inhibitor counter-screen hit in parental HEK293 cells | shares compounds with CHT inh | membrane potential dye, choline response; active = decrease or increase beyond buffer ±3SD | membrane potential ratio readout (active if shifted either direction beyond buffer ±3SD; no single direction) at 10 µM | hit rate 4% among 2,400 | AID 493222;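 note: parental cells lack the transporter so any hit is non-specific; ratio is peak minus trough fluorescence over baseline after EC90 choline challenge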
# The depositor's hits bear a star; i = inactive; . = no result shown.
SMILES,CHT inh,ANO1 block,CHT PAM,TMEM16A act,CHT block conf,HEK293 CHT ctr
Cc1ccc(Cn2nnc3c(=O)[nH]c(C4CCCN(C(=O)Nc5ccc(F)cc5F)C4)nc32)cc1 (stereo not given),i,i,i,i,.,.
Cc1ccc(N2C(=O)N(CC(=O)Nc3c(C)cc(C)cc3Cl)C(=O)C2C)cc1 (stereo not given),-5.04*,i,i,i,i,i
CCn1cc(/C=C(\NC(=O)c2ccccc2F)C(=O)NCCCn2ccnc2)c2ccccc21,-7.18*,i,i,i,28.3%*,i
CSc1cnc2c(=O)n(C)c(=O)[nH]c2n1,i,i,i,i,.,.
Cc1cccc(C2c3[nH]c4ccccc4c3CCN2C(=O)c2cc3c([nH]c2=O)CCCC3)n1 (stereo not given),-9.56*,i,i,i,9.3%*,i
O=C(NC1CC1)C1=C[C@H](c2ccc(Br)cc2)C[C@H](OCc2ccc(CO)cc2)O1,-6.37*,i,i,i,52.1%*,i
Cc1ccc(S(=O)(=O)NC(=O)c2ccc(-c3ccc(C)c4ccccc34)o2)cc1,-5.01*,25*,i,i,i,i
CSc1nc(Nc2ccc(Cl)cc2)c(C#N)c(=O)[nH]1,-6.1*,i,i,i,i,i
Cc1cc(=O)[nH]c(SCC(=O)Nc2ccccc2C#N)c1C#N,i,i,i,i,.,.
CCCCCCn1c(=O)c(-c2ccccc2)c(O)c2ccccc21,i,i,i,i,.,.
CCC(C)Nc1nc2c(c(=O)[nH]c(=O)n2C)n1CCC(C)C (stereo not given),-8.35*,i,i,i,i,i
Cc1ccc(C(=O)Nc2ccc(Cc3ccncc3)cc2)cc1[N+](=O)[O-],-5.56*,100*,i,i,i,i
CCCCNc1c([N+](=O)[O-])c(=O)n(C)c2ccccc12,i,i,i,i,.,.
Cc1ccc2c(COC(=O)c3ccccc3F)cc(=O)oc2c1,i,i,i,i,.,.
CCOC(=O)c1ccc(NC(=O)Nc2ccc(Cl)cn2)cc1,i,i,i,i,.,.
CCOC(=O)c1cc(C(=O)NC(C)c2ccccc2)c(C)[nH]c1=O (stereo not given),-7.39*,i,i,i,14.1%*,i
CN(CC(=O)Nc1ccccc1C(F)(F)F)C(=O)CSCc1ccccc1,i,i,i,i,.,.
Nc1ccc(N(CCO)CCO)cc1,i,i,i,i,.,.
Cc1cccc(C)c1OCC(=O)NNC(=O)CCNC(=O)c1ccc(Br)cc1,i,i,i,i,.,.
CCOC(=O)C1CCN(C(=O)CN(c2ccc(Cl)c(C(F)(F)F)c2)S(C)(=O)=O)CC1,-6.36*,i,i,i,i,i
O=C(Nc1ccc(S(=O)(=O)NCC2CCCO2)cc1)c1ccccc1 (stereo not given),i,i,i,i,.,.
C=CC[C@H]1CC(Cc2ccccc2)=C[C@H](CC=C)N1,-8.64*,i,i,i,-13.2%*,-17*
COC(=O)Nc1ccc(S(=O)(=O)N2CCC(C(=O)N3CCCC(C)C3)CC2)cc1 (stereo not given),i,i,i,i,.,.
COC(=O)c1ccc(COC(=O)c2cc3ccccc3oc2=O)cc1,i,i,i,i,.,.
O=C1OCCC1Sc1nc2ccccc2n1-c1ccccc1 (stereo not given),-5.76*,i,i,i,i,i
SMILES,CHT inh,ANO1 block,CHT PAM,TMEM16A act,CHT block conf,HEK293 CHT ctr
COc1cccc(-c2cc(C(=O)NN3CCOCC3)c3ccccc3n2)c1,-10.2*,i,i,i,i,i
COc1ccc(C(=O)N2CCCCCC2)cc1OC1CCN(C(C)C)CC1,-5*,i,i,i,44.8%*,i
COC(=O)C1C(=O)CC(C)(O)C(C(=O)OC)C1c1ccccc1F (stereo not given),i,i,i,i,.,.
COC(=O)C(C)Sc1nc2c(c(=O)n(C)c(=O)n2C)n1CCC(C)C (stereo not given),i,i,i,i,.,.
Cc1ccc(S(=O)(=O)Nc2cc(C(F)(F)F)ccc2N2CCOCC2)cc1,i,i,i,i,.,.
O=c1[nH]ncc(N2CCN(C(c3ccccc3)c3ccccc3)CC2)c1Cl,i,i,i,i,.,.
CCOC(=O)C1CCN(S(=O)(=O)c2ccc(C)cc2)CC1,i,i,i,i,.,.
O=C1Nc2ccc(F)cc2C12Nc1ccccc1-c1nnc(SCc3ccccc3Cl)nc1O2 (stereo not given),-6.11*,i,i,i,i,i
CCOc1ccc(CCNC(=O)C2(c3ccccc3)CC2)cc1OCC,i,i,i,i,.,.
O=C(Cc1ccc(S(=O)(=O)N2CCCC2)s1)N1CCN(c2ccc(F)cc2)CC1,i,i,i,i,.,.
CCCCN(C(=O)C1CC(=O)N(c2ccc(C)cc2)C1)c1c(N)n(CCC)c(=O)[nH]c1=O (stereo not given),.,.,.,i,.,.
COc1ccc(C(=O)NCCOC(C)C)cc1OC1CCN(C(C)=O)CC1,i,i,i,i,.,.
COc1ccc(N(C(=O)Cn2nnc3ccccc32)C(C(=O)NCc2ccco2)c2ccncc2)cc1 (stereo not given),-10*,i,i,i,i,i
O=C(NC1CC1)C1=C[C@H](c2csc3ccccc23)C[C@H](OCc2ccc(CO)cc2)O1,-5.18*,i,i,i,55.6%*,i
CCCC(=Nc1ccccc1OC)C1=C(O)CC(c2ccccc2)CC1=O (stereo not given),i,i,i,i,.,.
COCCNc1c(-c2ccc(OC)cc2)nc2ccc(Cl)cn12,-9.61*,i,i,i,i,i
Cc1ccc(OCCCN2CCOCC2)c([N+](=O)[O-])c1,-6.08*,i,i,i,i,i
O=C(COc1ccc2ccccc2c1)NC1CC1,i,i,i,i,.,.
N/C(=N\O)c1ccc(N2CCN(c3ncccc3C(F)(F)F)CC2)nc1,-5.66*,i,i,i,45.2%*,i
Cc1cc(Cl)ccc1OCC(=O)NCc1ccncc1,i,i,i,i,.,.
Cc1cc(C)c2c(CN3CCOCC3)cc(=O)oc2c1,i,i,i,i,.,.
CCOC(=O)CN1C(=O)S/C(=C/c2ccc(O)c([N+](=O)[O-])c2)C1=O,-5.46*,i,i,i,i,i

# Screening data from PubChem.
